# According to PMC7862700, “An all-to-all approach to the identification of sequence-specific readers for epigenetic DNA modifications on cytosine”:
# Experiments:
# Experiment in all cases: DAPPL (digital affinity profiling via proximity ligation, sequencing); 10 mM Tris-HCl pH 7.5, 50 mM NaCl, 1 mM DTT, 4% glycerol, room temperature, 30 min; GST-TFs on glutathione beads, 16-mer random dsDNA library, 0.1% formaldehyde crosslink after washing; high values mean tight binding
# FEV = molecular target: T1, FEV (Homo sapiens, UniProt Q99581 1-238); details: protein: recombinant; tags: N-terminal GST; dsDNA, one strand shown
# T1 sequence: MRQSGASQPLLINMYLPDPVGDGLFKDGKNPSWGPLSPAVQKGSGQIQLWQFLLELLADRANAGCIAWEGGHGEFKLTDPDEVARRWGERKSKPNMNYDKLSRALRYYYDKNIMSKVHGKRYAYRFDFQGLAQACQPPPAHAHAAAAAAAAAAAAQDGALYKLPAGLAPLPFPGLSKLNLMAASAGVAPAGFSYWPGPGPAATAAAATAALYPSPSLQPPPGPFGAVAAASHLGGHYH
# In short: (§1)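 Binding signal is given per hexamer as its read frequency for a factor divided by its frequency in the tag-only sample. GST-fused human transcription factors were expressed in yeast, captured on glutathione beads, barcoded with DNA and pooled with that sample, then incubated with 200 nmole of a 16-mer random double-stranded DNA library in Tris/NaCl/DTT/glycerol buffer for 30 min at room temperature. The pools were then washed, crosslinked, proximity-ligated, amplified by PCR and sequenced on an Illumina NextSeq500.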
# ETV5 = ETV5 (Homo sapiens, UniProt P41161 1-510); details: protein: recombinant; tags: N-terminal GST; dsDNA, one strand shown
# Sequence of ETV5 (P41161 whole entry): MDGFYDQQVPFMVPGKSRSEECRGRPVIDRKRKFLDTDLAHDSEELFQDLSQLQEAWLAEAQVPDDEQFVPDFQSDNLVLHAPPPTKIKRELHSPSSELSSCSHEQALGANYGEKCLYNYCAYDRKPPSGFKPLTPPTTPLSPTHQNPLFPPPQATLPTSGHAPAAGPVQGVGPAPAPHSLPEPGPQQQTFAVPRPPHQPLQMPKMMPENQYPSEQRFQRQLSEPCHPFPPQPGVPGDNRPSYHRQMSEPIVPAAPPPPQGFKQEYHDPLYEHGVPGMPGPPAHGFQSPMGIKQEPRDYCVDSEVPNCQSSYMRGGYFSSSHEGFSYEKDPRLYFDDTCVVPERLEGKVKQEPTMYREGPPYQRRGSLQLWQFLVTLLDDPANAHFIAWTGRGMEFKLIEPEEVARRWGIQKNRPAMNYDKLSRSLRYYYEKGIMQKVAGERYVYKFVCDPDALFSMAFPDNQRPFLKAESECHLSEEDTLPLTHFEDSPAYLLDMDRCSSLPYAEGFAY
# In short: as §1
# HSF1 = HSF1 (Homo sapiens, UniProt Q00613 1-529); details: protein: recombinant; tags: N-terminal GST; chain copies: 3; dsDNA, one strand shown
# Sequence of HSF1 (Q00613 whole entry): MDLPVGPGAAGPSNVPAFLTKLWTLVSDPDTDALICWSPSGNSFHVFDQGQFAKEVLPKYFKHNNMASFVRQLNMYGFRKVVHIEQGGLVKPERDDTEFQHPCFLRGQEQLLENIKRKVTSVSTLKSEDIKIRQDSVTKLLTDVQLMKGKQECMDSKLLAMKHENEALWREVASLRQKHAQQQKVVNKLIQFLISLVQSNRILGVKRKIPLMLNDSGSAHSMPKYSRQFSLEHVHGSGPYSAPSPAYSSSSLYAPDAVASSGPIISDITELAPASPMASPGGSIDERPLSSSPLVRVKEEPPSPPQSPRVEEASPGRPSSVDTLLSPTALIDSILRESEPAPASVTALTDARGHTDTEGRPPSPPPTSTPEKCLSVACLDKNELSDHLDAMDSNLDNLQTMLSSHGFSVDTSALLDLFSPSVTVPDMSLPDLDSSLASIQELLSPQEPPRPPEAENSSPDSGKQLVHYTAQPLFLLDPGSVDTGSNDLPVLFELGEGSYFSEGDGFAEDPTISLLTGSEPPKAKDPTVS
# In short: as §1
# SPIC = molecular target: T2, SPIC (Homo sapiens, UniProt Q8N5J4 1-248); details: protein: recombinant; tags: N-terminal GST; dsDNA, one strand shown
# T2 sequence: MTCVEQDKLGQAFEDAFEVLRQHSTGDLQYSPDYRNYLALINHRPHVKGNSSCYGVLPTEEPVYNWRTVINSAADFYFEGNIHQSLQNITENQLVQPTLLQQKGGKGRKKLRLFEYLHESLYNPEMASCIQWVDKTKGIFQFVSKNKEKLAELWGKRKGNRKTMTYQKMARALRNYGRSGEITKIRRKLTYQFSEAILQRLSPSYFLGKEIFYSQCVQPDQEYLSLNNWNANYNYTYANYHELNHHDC
# In short: as §1
# ELF4 = ELF4 (Homo sapiens, UniProt Q99607 1-663); details: protein: recombinant; tags: N-terminal GST; dsDNA, one strand shown
# Sequence of ELF4 (Q99607 whole entry): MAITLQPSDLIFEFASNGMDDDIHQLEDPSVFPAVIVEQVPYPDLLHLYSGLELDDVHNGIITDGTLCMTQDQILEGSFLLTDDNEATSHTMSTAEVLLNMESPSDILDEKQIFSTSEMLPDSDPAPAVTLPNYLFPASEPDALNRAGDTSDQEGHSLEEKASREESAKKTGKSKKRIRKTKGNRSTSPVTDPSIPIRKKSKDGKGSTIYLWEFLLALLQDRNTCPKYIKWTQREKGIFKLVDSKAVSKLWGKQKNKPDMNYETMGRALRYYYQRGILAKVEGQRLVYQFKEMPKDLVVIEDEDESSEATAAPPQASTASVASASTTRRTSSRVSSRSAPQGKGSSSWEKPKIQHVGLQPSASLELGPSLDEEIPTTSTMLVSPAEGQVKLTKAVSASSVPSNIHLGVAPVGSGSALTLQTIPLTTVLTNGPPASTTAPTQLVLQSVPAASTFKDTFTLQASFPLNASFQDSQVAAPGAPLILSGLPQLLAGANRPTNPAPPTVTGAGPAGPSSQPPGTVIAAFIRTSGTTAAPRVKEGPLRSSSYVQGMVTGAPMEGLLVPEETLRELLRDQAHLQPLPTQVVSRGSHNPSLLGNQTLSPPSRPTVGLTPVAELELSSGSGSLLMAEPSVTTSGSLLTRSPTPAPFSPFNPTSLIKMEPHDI
# In short: as §1
# ELK4 = molecular target: T3, ELK4 (Homo sapiens, UniProt P28324-2 1-405); details: protein: recombinant; tags: N-terminal GST; dsDNA, one strand shown
# T3 sequence: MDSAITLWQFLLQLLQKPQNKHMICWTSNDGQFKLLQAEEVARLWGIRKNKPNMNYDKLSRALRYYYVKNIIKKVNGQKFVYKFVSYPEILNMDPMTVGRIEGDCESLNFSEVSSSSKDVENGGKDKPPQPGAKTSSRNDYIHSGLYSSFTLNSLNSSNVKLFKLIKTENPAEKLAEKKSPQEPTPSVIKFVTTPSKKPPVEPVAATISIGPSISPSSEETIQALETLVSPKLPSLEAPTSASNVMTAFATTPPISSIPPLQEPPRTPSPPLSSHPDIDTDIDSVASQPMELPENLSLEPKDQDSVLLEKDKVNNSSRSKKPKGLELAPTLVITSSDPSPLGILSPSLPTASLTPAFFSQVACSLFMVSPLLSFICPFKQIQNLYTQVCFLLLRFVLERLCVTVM
# In short: as §1
# ETV2 = molecular target: T4, ETV2 (Homo sapiens, UniProt O00321 1-342); details: protein: recombinant; tags: N-terminal GST; dsDNA, one strand shown
# T4 sequence: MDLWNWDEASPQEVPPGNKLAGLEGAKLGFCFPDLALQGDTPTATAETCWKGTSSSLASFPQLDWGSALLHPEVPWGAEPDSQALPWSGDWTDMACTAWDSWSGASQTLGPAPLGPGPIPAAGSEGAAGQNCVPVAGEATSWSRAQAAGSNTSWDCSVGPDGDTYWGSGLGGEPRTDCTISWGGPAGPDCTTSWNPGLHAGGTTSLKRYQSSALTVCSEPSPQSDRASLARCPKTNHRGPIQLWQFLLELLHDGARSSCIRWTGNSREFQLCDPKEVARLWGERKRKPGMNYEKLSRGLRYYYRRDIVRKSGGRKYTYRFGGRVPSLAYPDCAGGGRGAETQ
# In short: as §1
# ELF3 = molecular target: T5, ELF3 (Homo sapiens, UniProt P78545 1-371); details: protein: recombinant; tags: N-terminal GST; dsDNA, one strand shown
# T5 sequence: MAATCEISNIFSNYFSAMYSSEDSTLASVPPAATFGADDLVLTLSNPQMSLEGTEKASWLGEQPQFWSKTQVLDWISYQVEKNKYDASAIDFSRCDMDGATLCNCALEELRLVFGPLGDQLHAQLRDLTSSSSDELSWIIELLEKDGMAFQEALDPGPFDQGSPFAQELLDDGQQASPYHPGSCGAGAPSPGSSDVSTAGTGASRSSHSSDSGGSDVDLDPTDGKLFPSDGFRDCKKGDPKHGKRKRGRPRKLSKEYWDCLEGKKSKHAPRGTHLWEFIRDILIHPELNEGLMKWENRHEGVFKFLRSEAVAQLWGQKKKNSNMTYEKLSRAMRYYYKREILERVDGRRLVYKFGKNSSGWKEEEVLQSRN
# In short: as §1
# CRX = CRX (Homo sapiens, UniProt O43186 1-299); details: protein: recombinant; tags: N-terminal GST; dsDNA, one strand shown
# Sequence of CRX (O43186 whole entry): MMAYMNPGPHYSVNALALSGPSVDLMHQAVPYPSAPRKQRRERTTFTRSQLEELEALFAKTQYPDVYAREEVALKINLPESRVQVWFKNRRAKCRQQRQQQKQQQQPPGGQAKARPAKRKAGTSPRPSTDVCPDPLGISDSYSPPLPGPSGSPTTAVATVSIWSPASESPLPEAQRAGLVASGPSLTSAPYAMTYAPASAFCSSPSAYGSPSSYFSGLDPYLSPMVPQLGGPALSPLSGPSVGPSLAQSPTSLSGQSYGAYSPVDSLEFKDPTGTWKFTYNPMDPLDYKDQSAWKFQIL
# In short: as §1
# ETV1 = ETV1 (Homo sapiens, UniProt P50549 1-477); details: protein: recombinant; tags: N-terminal GST; dsDNA, one strand shown
# Sequence of ETV1 (P50549 whole entry): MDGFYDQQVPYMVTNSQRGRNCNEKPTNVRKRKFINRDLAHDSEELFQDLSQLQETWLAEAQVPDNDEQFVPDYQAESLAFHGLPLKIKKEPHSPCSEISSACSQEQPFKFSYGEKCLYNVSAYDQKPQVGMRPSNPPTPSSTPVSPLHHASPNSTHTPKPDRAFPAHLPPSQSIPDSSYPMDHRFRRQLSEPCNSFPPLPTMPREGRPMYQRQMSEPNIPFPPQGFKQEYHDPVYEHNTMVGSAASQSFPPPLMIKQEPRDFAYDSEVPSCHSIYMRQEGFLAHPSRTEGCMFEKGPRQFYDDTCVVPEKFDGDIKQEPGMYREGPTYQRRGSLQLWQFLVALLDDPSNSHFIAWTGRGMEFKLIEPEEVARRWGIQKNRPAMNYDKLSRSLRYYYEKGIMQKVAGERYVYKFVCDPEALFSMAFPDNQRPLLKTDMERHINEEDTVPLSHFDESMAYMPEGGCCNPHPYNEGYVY
# In short: as §1
# ERF = molecular target: T6, ERF (Homo sapiens, UniProt P50548 1-548); details: protein: recombinant; tags: N-terminal GST; dsDNA, one strand shown
# T6 sequence: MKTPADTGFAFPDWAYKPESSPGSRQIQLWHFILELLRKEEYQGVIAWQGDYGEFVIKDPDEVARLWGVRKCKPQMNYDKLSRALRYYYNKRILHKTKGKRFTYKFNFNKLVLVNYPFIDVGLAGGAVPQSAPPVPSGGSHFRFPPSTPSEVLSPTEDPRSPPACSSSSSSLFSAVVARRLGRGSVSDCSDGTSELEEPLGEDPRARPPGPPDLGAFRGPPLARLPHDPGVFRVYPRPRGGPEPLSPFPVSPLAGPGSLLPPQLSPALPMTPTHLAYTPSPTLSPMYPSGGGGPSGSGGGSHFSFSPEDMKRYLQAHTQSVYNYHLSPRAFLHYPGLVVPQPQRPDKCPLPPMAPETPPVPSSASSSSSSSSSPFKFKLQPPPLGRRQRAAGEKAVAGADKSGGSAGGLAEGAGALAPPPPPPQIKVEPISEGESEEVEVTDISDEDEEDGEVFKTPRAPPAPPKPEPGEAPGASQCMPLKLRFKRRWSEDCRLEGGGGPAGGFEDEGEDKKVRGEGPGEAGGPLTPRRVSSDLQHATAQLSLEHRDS
# In short: as §1
# ETV3L = molecular target: T7, ETV3L (Homo sapiens, UniProt Q6ZN32 1-361); details: protein: recombinant; tags: N-terminal GST; dsDNA, one strand shown
# T7 sequence: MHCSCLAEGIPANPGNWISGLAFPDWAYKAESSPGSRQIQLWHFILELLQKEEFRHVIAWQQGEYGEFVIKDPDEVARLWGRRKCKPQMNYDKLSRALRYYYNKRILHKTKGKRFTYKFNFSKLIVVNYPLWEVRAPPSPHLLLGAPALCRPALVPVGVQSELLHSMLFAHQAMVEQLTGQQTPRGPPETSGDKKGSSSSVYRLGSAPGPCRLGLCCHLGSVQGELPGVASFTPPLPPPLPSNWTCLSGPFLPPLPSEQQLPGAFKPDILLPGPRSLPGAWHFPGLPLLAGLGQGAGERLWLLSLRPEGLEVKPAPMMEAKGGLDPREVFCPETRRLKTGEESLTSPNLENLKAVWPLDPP
# In short: as §1
# ETS2 = molecular target: T8, ETS2 (Homo sapiens, UniProt P15036 1-469); details: protein: recombinant; tags: N-terminal GST; dsDNA, one strand shown
# T8 sequence: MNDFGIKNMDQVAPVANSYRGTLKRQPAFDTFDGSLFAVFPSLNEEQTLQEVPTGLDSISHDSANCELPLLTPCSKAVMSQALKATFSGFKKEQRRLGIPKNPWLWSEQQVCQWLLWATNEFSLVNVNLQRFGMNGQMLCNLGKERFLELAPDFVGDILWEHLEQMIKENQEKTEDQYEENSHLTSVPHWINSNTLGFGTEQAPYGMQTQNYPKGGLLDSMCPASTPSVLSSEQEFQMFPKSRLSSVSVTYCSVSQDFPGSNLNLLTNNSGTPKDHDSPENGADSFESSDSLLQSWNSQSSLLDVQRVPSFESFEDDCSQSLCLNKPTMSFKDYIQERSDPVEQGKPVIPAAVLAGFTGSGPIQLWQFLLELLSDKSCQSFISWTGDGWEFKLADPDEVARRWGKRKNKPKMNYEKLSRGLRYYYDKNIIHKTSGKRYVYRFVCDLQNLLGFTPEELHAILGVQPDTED
# In short: as §1
# SPDEF = molecular target: T9, SPDEF (Homo sapiens, UniProt O95238 1-335); details: protein: recombinant; tags: N-terminal GST; dsDNA, one strand shown
# T9 sequence: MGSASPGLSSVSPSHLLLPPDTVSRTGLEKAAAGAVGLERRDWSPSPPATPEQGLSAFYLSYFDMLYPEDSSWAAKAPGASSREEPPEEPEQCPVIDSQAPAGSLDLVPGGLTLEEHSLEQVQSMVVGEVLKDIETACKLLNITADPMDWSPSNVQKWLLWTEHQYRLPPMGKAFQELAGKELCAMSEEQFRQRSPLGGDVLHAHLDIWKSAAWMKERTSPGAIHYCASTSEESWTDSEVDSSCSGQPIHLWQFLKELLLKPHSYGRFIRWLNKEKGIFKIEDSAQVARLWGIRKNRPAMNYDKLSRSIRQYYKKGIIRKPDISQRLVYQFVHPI
# In short: as §1
# ETV7 = molecular target: T10, ETV7 (Homo sapiens, UniProt Q9Y603 1-341); details: protein: recombinant; tags: N-terminal GST; dsDNA, one strand shown
# T10 sequence: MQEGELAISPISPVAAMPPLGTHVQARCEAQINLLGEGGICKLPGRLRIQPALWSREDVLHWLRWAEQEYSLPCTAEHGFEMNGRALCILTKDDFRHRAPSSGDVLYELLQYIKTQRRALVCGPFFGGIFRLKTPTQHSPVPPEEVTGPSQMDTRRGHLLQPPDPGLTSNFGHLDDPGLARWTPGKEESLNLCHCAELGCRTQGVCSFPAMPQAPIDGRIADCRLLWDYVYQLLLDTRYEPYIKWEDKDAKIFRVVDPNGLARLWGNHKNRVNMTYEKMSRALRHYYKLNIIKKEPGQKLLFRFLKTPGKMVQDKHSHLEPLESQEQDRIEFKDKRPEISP
# In short: as §1
# ELF5 = molecular target: T11, ELF5 (Homo sapiens, UniProt Q9UKW6-2 1-255); details: protein: recombinant; tags: N-terminal GST; dsDNA, one strand shown
# T11 sequence: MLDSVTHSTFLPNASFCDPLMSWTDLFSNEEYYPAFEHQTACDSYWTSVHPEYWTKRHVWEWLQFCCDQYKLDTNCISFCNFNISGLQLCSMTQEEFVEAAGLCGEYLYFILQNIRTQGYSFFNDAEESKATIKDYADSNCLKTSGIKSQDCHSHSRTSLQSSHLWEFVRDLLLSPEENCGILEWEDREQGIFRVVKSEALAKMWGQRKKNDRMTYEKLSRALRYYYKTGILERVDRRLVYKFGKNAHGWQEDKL
# In short: as §1
# ETV3 = molecular target: T12, ETV3 (Homo sapiens, UniProt P41162-2 1-143); details: protein: recombinant; tags: N-terminal GST; dsDNA, one strand shown
# T12 sequence: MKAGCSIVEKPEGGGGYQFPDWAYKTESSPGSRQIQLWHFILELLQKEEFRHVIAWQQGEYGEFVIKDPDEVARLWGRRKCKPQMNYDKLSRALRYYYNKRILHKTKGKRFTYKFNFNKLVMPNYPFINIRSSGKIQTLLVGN
# In short: as §1
# ETV6 = ETV6 (Homo sapiens, UniProt P41212 1-452); details: protein: recombinant; tags: N-terminal GST; dsDNA, one strand shown
# Sequence of ETV6 (P41212 whole entry): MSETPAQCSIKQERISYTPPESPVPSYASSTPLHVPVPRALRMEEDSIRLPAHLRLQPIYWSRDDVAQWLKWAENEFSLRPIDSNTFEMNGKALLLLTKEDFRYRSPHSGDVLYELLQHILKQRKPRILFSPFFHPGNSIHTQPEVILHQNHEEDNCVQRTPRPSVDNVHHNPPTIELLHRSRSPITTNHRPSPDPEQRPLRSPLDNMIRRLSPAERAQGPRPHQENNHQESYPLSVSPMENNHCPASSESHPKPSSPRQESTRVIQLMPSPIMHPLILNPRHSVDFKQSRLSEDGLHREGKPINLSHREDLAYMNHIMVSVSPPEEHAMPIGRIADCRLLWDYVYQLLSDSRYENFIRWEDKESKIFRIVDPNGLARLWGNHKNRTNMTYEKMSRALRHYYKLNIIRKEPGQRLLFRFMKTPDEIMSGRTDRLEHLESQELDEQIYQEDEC
# In short: as §1
sequence,measurement,setting,value
TTAGTT,binding signal,FEV,"1.2 fold enrichment (6-mer frequency, TF over GST control)"
same,binding signal,ETV5,"1.25 fold enrichment (6-mer frequency, TF over GST control)"
same,binding signal,HSF1,"1.68 fold enrichment (6-mer frequency, TF over GST control)"
same,binding signal,SPIC,"1.28 fold enrichment (6-mer frequency, TF over GST control)"
same,binding signal,ELF4,"1.37 fold enrichment (6-mer frequency, TF over GST control)"
same,binding signal,ELK4,"1.32 fold enrichment (6-mer frequency, TF over GST control)"
same,binding signal,ETV2,"1.37 fold enrichment (6-mer frequency, TF over GST control)"
same,binding signal,ELF3,"1.25 fold enrichment (6-mer frequency, TF over GST control)"
same,binding signal,CRX,"2.25 fold enrichment (6-mer frequency, TF over GST control)"
same,binding signal,ETV1,"1.33 fold enrichment (6-mer frequency, TF over GST control)"
same,binding signal,ERF,"1.37 fold enrichment (6-mer frequency, TF over GST control)"
same,binding signal,ETV3L,"1.35 fold enrichment (6-mer frequency, TF over GST control)"
same,binding signal,ETS2,"1.23 fold enrichment (6-mer frequency, TF over GST control)"
same,binding signal,SPDEF,"1.38 fold enrichment (6-mer frequency, TF over GST control)"
same,binding signal,ETV7,"1.25 fold enrichment (6-mer frequency, TF over GST control)"
same,binding signal,ELF5,"1.24 fold enrichment (6-mer frequency, TF over GST control)"
same,binding signal,ETV3,"1.45 fold enrichment (6-mer frequency, TF over GST control)"
same,binding signal,ETV6,"1.38 fold enrichment (6-mer frequency, TF over GST control)"
